Assay results published in PubChem BioAssay AID1224904 (Broad Institute, 2016).
Where “and” joins values, the source holds several entries; their conditions need not be identical. Equal entries are not always repeated. About 290 (0.78%) of roughly 37,000 compounds were called active. Roughly 10% stayed inconclusive and do not appear here.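 The calls were made as follows: active = mean inhibition of at least 10% in the main channel, exceeding the control channel by a set limit; inconclusive = inhibition of 10% or more but channel gap under a set limit; inactive = mean inhibition below 10%.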 Many of the other results were omitted from the sample, so actives are more common in it than they were.

Test: DUX4 transcriptional activity inhibition in cells – 293T cells, Gaussia and Italica luciferase, primary screen (AID 1224904);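 as to activity change, negative = inhibition: 0% = median of neutral control wells and -100% = median of positive control wells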
Conditions: 293T-iDUX4 ZSCAN4-Gaussia luciferase reporter, 24 h, stronger effect = lower value, concentration not given here; for Gaussia minus Italica difference: measured here: selective DUX4 reporter inhibition
[1] = measured here: Italica tet-on control reporter

Structure (SMILES)	activity change, negative = inhibition	activity change, negative = inhibition [1]	Gaussia minus Italica difference
CCCC#Cc1ccc([C@@H]2[C@@H](C#N)N(C(=O)C3CCC3)[C@H]2CO)cc1	0.61% (inactive)	1.62%	-1.01%
COc1ccc2c3c(n(C)c2c1)[C@H](CO)N(Cc1ccc(F)cc1)CC31CCN(C)CC1	-2.1% (inactive)	0.744%	-2.85%
C/C=C/c1ccc(C2[C@H]3CNC[C@@H]2N3C(=O)Nc2cc(F)ccc2F)cc1 (some centres undefined)	15.1% (inactive) and 2.98% (inactive)	3.89% and 2.36%	11.2% and 0.626%
CC(C)OC(=O)N(C)C[C@@H]1OCc2ccccc2-c2c(n(C)c3ccccc23)C(=O)N([C@H](C)CO)C[C@H]1C	-4.14% (inactive)	-0.897%	-3.24%
O=C(CN1CCOCC1)N1C[C@@H]2N[C@H](C1)C2c1ccc(-c2ccncc2)cc1 (some centres undefined)	15.1% (inactive)	19.9%	-4.83%
COc1cccc(CN2[C@H](CO)[C@@H]3c4ccccc4N(C(=O)c4ccncc4)C[C@@H]32)c1	-3.19% (inactive)	4.06%	-7.25%
CN1C(=O)c2cc(NC(=O)c3cscn3)ccc2OC[C@H]2O[C@@H](CC(=O)NCC3CC3)CC[C@H]21	-3.18% (inactive)	-1.57%	-1.61%
COc1ccc2c3c([nH]c2c1)[C@@H](CO)N(C(=O)NC(C)C)CC31CN(C(=O)C2CCCC2)C1	6.7% (inactive)	0.3%	6.4%
CCCNC(=O)N1[C@H](CO)[C@@H]2c3ccccc3N(C(=O)C3CCOCC3)C[C@@H]21	-1.95% (inactive)	-0.682%	-1.27%
COc1ccc(S(=O)(=O)N2CCCCN3[C@H](CO)[C@@H](c4ccc(C#CC(C)C)cc4)[C@H]3C2)cc1	-31.7% (active)	-3.69%	-28%
C[C@@H]1CN([C@@H](C)CO)C(=O)c2c(c3ccccc3n2C)-c2ccccc2CO[C@H]1CN(C)Cc1cccc(C(=O)O)c1	-0.025% (inactive)	-8.31%	8.28%
O=C(C1CCC1)N1C[C@@H]2N[C@H](C1)C2c1ccc(-c2cncnc2)cc1 (some centres undefined)	-25.8% (active)	-0.405%	-25.4%
CN1C(=O)c2cc(NC(=O)Nc3ccccc3F)ccc2OC[C@H]2O[C@@H](CC(=O)Nc3cccc(Cl)c3)CC[C@@H]21	2.01% (inactive)	1.81%	0.199%
CCCNC(=O)N1CCC2(CC1)CN(C(=O)c1cccnc1)[C@@H](CO)c1[nH]c3cc(OC)ccc3c12	8.76% (inactive)	-3.75%	12.5%
C[C@H](CO)N1C[C@H](C)[C@@H](CN(C)Cc2ccc(C(F)(F)F)cc2)OCc2ccccc2-c2c(n(C)c3ccccc23)C1=O	-40.3% (active)	-11%	-29.3%
O=C(C[C@@H]1CC[C@@H](NC(=O)Nc2ccc(F)cc2)[C@@H](CO)O1)NCCN1CCCC1	3.27% (inactive)	-1.07%	4.34%
COc1ccccc1S(=O)(=O)N1CC[C@H]2[C@@H](CO)N(C)c3ccc(C#Cc4ccccc4)cc3[C@H]21	8.89% (inactive)	12.9%	-4.03%
CCCNC(=O)Nc1ccc2c(c1)C(=O)N(C)C[C@H](OC)[C@H](C)CN[C@@H](C)CO2	5.48% (inactive)	4.45%	1.03%
CCCN1[C@H](C(=O)N2CCCCC2)[C@@H](CO)[C@@H]2Cn3c(ccc(-c4ccccc4F)c3=O)[C@@H]21	-5.69% (inactive)	-0.135%	-5.56%
COCC(=O)Nc1ccc2c(c1)C(=O)N(C)[C@@H]1CC[C@@H](CC(=O)NCCCN(C)C)O[C@@H]1CO2	-2.75% (inactive)	-0.412%	-2.33%
C[C@@H]1CN([C@@H](C)CO)C(=O)Cc2cc(NC(=O)Nc3cccc4ccccc34)ccc2O[C@H]1CN(C)S(=O)(=O)c1ccc(Cl)cc1	-2.17% (inactive)	3.22%	-5.4%
CCS(=O)(=O)N1[C@H](CO)[C@@H](c2ccc(C#CC(C)C)cc2)[C@@H]1C#N	-1.24% (inactive)	-0.906%	-0.33%

Structure (SMILES)	activity change, negative = inhibition	activity change, negative = inhibition [1]	Gaussia minus Italica difference
CCN(C[C@@H]1[C@H](c2ccccc2)[C@@H](CO)N1CC1CC1)C(=O)c1ccccn1	-3.34% (inactive)	-1.85%	-1.49%
COc1ccccc1NC(=O)N1[C@@H]2CNC[C@H]1C2c1ccc(-c2ccccc2C)cc1 (some centres undefined)	17.2% (inactive)	3.5%	13.7%
O=C(Cc1ccncc1)N1C[C@@H]2N[C@H](C1)C2c1ccc(-c2ccc(F)cc2)cc1 (some centres undefined)	-3.63% (inactive)	1.35%	-4.98%
C[C@H](NC(=O)C[C@@H]1C=C[C@H](NC(=O)CN2CCOCC2)[C@H](CO)O1)c1ccccc1	4.92% (inactive)	1.16%	3.76%
O=C(CC(F)(F)F)N1C[C@H]2[C@@H](c3ccccc31)[C@H](CO)N2C(=O)Cc1cccnc1	2.67% (inactive)	0.448%	2.22%
COc1ccccc1CN1[C@@H]2CNC[C@H]1C2c1ccc(-c2cccc(C#N)c2)cc1 (some centres undefined)	2.24% (inactive) and -7% (inactive)	7.91% and -13.5%	-5.67% and 6.5%
CN(C)C(=O)c1cccc(-c2ccc3c(c2)[C@H]2[C@H](CCN2C(=O)c2cccnc2)[C@H](CO)N3)c1	-0.714% (inactive)	0.0796%	-0.793%
Cc1ccccc1S(=O)(=O)N(C)C[C@@H]1OCc2ccccc2-c2c(n(C)c3ccccc23)C(=O)N([C@H](C)CO)C[C@H]1C	-34% (active)	-6.75%	-27.3%
C[C@H](NC(=O)C[C@@H]1CC[C@@H]2[C@H](COC[C@@H](O)CN2Cc2cc(F)ccc2F)O1)c1ccccc1	0.118% (inactive)	1.93%	-1.81%
CCS(=O)(=O)N1CCC2(CC1)CN[C@H](CO)c1c2c2ccc(OC)cc2n1C	14.5% (inactive)	10.9%	3.59%
COc1cccc(CNC(=O)C[C@@H]2CC[C@H]3[C@@H](COc4ccc(NC(=O)c5cccs5)cc4C(=O)N3C)O2)c1	-0.0474% (inactive)	-2.71%	2.66%
CCCNC(=O)[C@@H]1[C@@H](CO)[C@@H]2Cn3c(cccc3=O)[C@H]1N2C(=O)C1CCC1	-0.71% (inactive)	1.58%	-2.29%
N#C[C@H]1[C@@H](c2ccc(-c3ccccc3F)cc2)[C@H](CO)N1C(=O)c1ccccn1	2.62% (inactive)	1.69%	0.933%
CC(C)NC(=O)Nc1ccc2c(c1)C(=O)N(C)[C@H]1CC[C@H](CC(=O)NCc3ccc(F)cc3)O[C@H]1CO2	-1.78% (inactive)	-0.912%	-0.872%
N#Cc1ccc(-c2ccc(C3[C@@H]4CN(S(=O)(=O)c5ccc(F)cc5)C[C@H]3N4)cc2)cc1 (some centres undefined)	-15.8% (active)	11.7%	-27.5%
CCNC(=O)C[C@@H]1CC[C@@H]2[C@H](COC[C@H](O)CN2S(=O)(=O)c2ccc(Oc3ccccc3)cc2)O1	1.12% (inactive)	2.14%	-1.02%
CCCNC(=O)N1C[C@@H](O)COC[C@H]2O[C@H](CC(=O)N3CCC(Cc4ccccc4)CC3)CC[C@@H]21	-2.96% (inactive)	-2.25%	-0.719%
O=C(C[C@@H]1CC[C@@H]2[C@H](COC[C@H](O)CN2S(=O)(=O)c2ccc(F)cc2)O1)NCc1ccc(Cl)c(Cl)c1	-7.18% (inactive)	-12.4%	5.22%
COc1ccc2c3c([nH]c2c1)[C@H](CO)N(C(=O)C1CCOCC1)CC31CN(S(C)(=O)=O)C1	-4.43% (inactive)	1.27%	-5.7%
C[C@H](CO)N1C[C@H](C)[C@@H](CN(C)Cc2ccncc2)OCCCC[C@H](C)Oc2ccc(NS(=O)(=O)c3ccc(Cl)cc3)cc2C1=O	1.79% (inactive)	8.83%	-7.04%
O=C(CCN1CCCCC1)NCC[C@@H]1CC[C@H](NS(=O)(=O)c2cccc(Cl)c2)[C@H](CO)O1	5.38% (inactive)	-7.23%	12.6%
